Measurements taken from the supplement of paper PMC6555819.

What follows are sequences tested on RXRa homodimer (NR concentration 180 nM) (assay: PBM binding z-score (relative to random genomic background probes); higher = stronger binding; sequences stand for … in GC…GCGATTGACAGCGTAGAATGAAGG).
Outline: (§1)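 Binding z-scores were set against random background probes. The data came from custom Agilent 4×180K protein-binding microarrays carrying double-stranded probes with 34-nt variable regions, incubated 1 h with ligand-free nuclear receptor dimers. Partner-specific antibodies detected binding, and scanned fluorescence was regression-normalized.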

Sequence | PBM binding z-score
GCTAGTTGGTCAGGAAAAGGTCACACACCGGTCG | 4.98
ATAATGAGGTTATTAAGATCAGGGAATTGCGGTC | 1.88
AGAACGGGGGCACGCTGAGTTGATAGCAGAGTAG | 2.94
GCTAGCAGGCCATTTGCGTCACTCAATGACGGGC | -0.347
TAGCCTAGGTCAGATCGGGCCAGCATACGCTATA | 1.72
CCGACTGGGGCGAAGGTTACCATACTCAGTACGA | 1.12
AGTCAAAGTTCATCTAGGTAACGTCAGATATGCT | 4.45
CGTCCAAGGTCAGCAGTTCAGTGAAAGCGACGTG | 4.16
AGAGCGAGGGCAATGAGTTGATAGCACGGGTGGC | 0.736
TCTTGTAGATCAGCAGCTTAAGAAAGCTGGCCAA | -0.355
AATACAGGGGCACTAGGCCAGAGTAGGTACGAAT | 0.611
CCTAACGGGTCACTGACAGGTTATAGCATTTGGA | 4.09
ATATGTAGGTTAGCTGGGGTGATTCAGACTAGGC | 0.872
TCTTTTAGTTGAAGGGCAACCGACGAGTCCGTTT | 0.842
TCATATAGGTAAATGCTAGGTGCAAGTCCGATCT | 0.838
ACTCGGAGGACAAAGGTCAGAGCGACGCCAGTGA | 5.37
CGGCCAAGGTCAATGCTAGGTCAGTGAAAGCATT | 5.16

The sequences below were run on THRa:RXRa (NR concentration 90 nM, RXRa partner concentration 90 nM) in the same assay as above.
Outline: as §1

Sequence | PBM binding z-score
CCTTACGGGTCACGAAGTTATAGCACGACGAGCG | 2.87
TCTTGTAGATCAAGTAGGTTAAGAAAGCCTGAGT | 0.372
CGTCCAAGGTCAAAGGTCCGTGAAGAGATGACGG | 3.99
CCTTACGGGTCACTGACAGGTTAAAGCATTTGGA | 2.9
ACTAGCAGGCCAAGGGTCACTCGAGATTAGTCCG | 2.45
ATATGGAGGTTACATCCGGGTCATTCAGGCTATG | 4.11
GATACAGGGTCAAGTCCAGAGTACGCGTATTGAT | 3.68
ATATGTAGGTTATCGGGTCATTCAGTTTGCGCAT | 3.23
ACTATTAGTTGACTTAGGGGAACCGATACGACGC | 1.11
TCTTGTAGATCAGCTGGTTAAGAAAGCTGGCCAA | -0.515
CTCGAAAGGTCGGTTGAGGTGAGTATGCGGATAA | 5.15
CCTATTAGTTGACCATGAGGGCAACCGAAGCTCG | 2.11
AGAATGAGGTTACCAATGATCAGGGAAACGCTTG | 2.61
CTCGAAAGGTCGGCTGAGGTGAGTATACGGATAA | 5.13
CGTCCAAGGTCAGAGAGGTCAGTGCATGCCGAGT | 4.21
TCTAGTTGGTCACTGAGGTCACACACGACGGGTA | 4.47
ATCTCTAGGTAACCAAGTTCACTGAATGCCGAAC | 2.34
TAGCCTATGTCATTCAGGGGCCAGTATAGAAAGC | 0.454
ACTAGCAGGCCAAGTTTGGGTCTCTCAAACAAAG | -0.042
GTACCAAGGTGAATAGGTCGCTGATGAGTAGGCG | 1.59

Sequence | PBM binding z-score
TCTGCTAGGGCAACGATGGTCAGCTAATCTGCTA | 0.381
CGTCCAAGGTGATAGGAGGTCAGTGAAGACAGAT | 4.34
GCTAGTTGGTCAGGAAAAGGTCACACACCGGTCG | 3.52
ATAATGAGGTTATTAAGATCAGGGAATTGCGGTC | 2.3
AGAACGGGGGCACGCTGAGTTGATAGCAGAGTAG | 2.9
GCTAGCAGGCCATTTGCGTCACTCAATGACGGGC | -0.649
TAGCCTAGGTCAGATCGGGCCAGCATACGCTATA | 4.27
CCGACTGGGGCGAAGGTTACCATACTCAGTACGA | 0.439
AGTCAAAGTTCATCTAGGTAACGTCAGATATGCT | 3.18
CGTCCAAGGTCAGCAGTTCAGTGAAAGCGACGTG | 3.78
AGAGCGAGGGCAATGAGTTGATAGCACGGGTGGC | 0.613
TCTTGTAGATCAGCAGCTTAAGAAAGCTGGCCAA | -0.626
AATACAGGGGCACTAGGCCAGAGTAGGTACGAAT | 0.473
CCTAACGGGTCACTGACAGGTTATAGCATTTGGA | 2.46
ATATGTAGGTTAGCTGGGGTGATTCAGACTAGGC | 4.14
TCTTTTAGTTGAAGGGCAACCGACGAGTCCGTTT | 0.355
TCATATAGGTAAATGCTAGGTGCAAGTCCGATCT | 0.121
ACTCGGAGGACAAAGGTCAGAGCGACGCCAGTGA | 3.66
CGGCCAAGGTCAATGCTAGGTCAGTGAAAGCATT | 4.29

These sequences were tested on THRa homodimer (NR concentration 90 nM) in the same assay as above.
Outline: as §1

Sequence | PBM binding z-score
CCTTACGGGTCACGAAGTTATAGCACGACGAGCG | 0.0516
TCTTGTAGATCAAGTAGGTTAAGAAAGCCTGAGT | -0.238
CGTCCAAGGTCAAAGGTCCGTGAAGAGATGACGG | 2.24
CCTTACGGGTCACTGACAGGTTAAAGCATTTGGA | -0.0327
ACTAGCAGGCCAAGGGTCACTCGAGATTAGTCCG | 0.0934
ATATGGAGGTTACATCCGGGTCATTCAGGCTATG | 2.74
GATACAGGGTCAAGTCCAGAGTACGCGTATTGAT | 1.22
ATATGTAGGTTATCGGGTCATTCAGTTTGCGCAT | 3.19
ACTATTAGTTGACTTAGGGGAACCGATACGACGC | 0.616
TCTTGTAGATCAGCTGGTTAAGAAAGCTGGCCAA | -1.3
CTCGAAAGGTCGGTTGAGGTGAGTATGCGGATAA | 1.43
CCTATTAGTTGACCATGAGGGCAACCGAAGCTCG | 1.79
AGAATGAGGTTACCAATGATCAGGGAAACGCTTG | 0.788
CTCGAAAGGTCGGCTGAGGTGAGTATACGGATAA | 1.12
CGTCCAAGGTCAGAGAGGTCAGTGCATGCCGAGT | 2.91
TCTAGTTGGTCACTGAGGTCACACACGACGGGTA | 5.09
ATCTCTAGGTAACCAAGTTCACTGAATGCCGAAC | 1.27
TAGCCTATGTCATTCAGGGGCCAGTATAGAAAGC | -0.611
ACTAGCAGGCCAAGTTTGGGTCTCTCAAACAAAG | -0.533
GTACCAAGGTGAATAGGTCGCTGATGAGTAGGCG | 0.0254

Sequence | PBM binding z-score
TCTGCTAGGGCAACGATGGTCAGCTAATCTGCTA | -0.978
CGTCCAAGGTGATAGGAGGTCAGTGAAGACAGAT | 1.51
GCTAGTTGGTCAGGAAAAGGTCACACACCGGTCG | 1.64
ATAATGAGGTTATTAAGATCAGGGAATTGCGGTC | 0.964
AGAACGGGGGCACGCTGAGTTGATAGCAGAGTAG | 0.833
GCTAGCAGGCCATTTGCGTCACTCAATGACGGGC | -0.795
TAGCCTAGGTCAGATCGGGCCAGCATACGCTATA | 0.0653
CCGACTGGGGCGAAGGTTACCATACTCAGTACGA | -0.242
AGTCAAAGTTCATCTAGGTAACGTCAGATATGCT | 0.387
CGTCCAAGGTCAGCAGTTCAGTGAAAGCGACGTG | 2.45
AGAGCGAGGGCAATGAGTTGATAGCACGGGTGGC | -0.514
TCTTGTAGATCAGCAGCTTAAGAAAGCTGGCCAA | -0.605
AATACAGGGGCACTAGGCCAGAGTAGGTACGAAT | -0.285
CCTAACGGGTCACTGACAGGTTATAGCATTTGGA | -0.159
ATATGTAGGTTAGCTGGGGTGATTCAGACTAGGC | 1.26
TCTTTTAGTTGAAGGGCAACCGACGAGTCCGTTT | -0.174
TCATATAGGTAAATGCTAGGTGCAAGTCCGATCT | 0.135
ACTCGGAGGACAAAGGTCAGAGCGACGCCAGTGA | 0.5
CGGCCAAGGTCAATGCTAGGTCAGTGAAAGCATT | 2.46
